Experimental data as given in PubChem BioAssay AID686978 (National Center for Advancing Translational Sciences (NCATS), 2013).
Out of some 420,000 compounds screened, about 64,000 (15%) were called active. Not shown: some 27% with an inconclusive outcome. Calls follow the shape of the dose curve; as a rule, active = well fitted inhibition curve with a large enough effect; inconclusive = small, poorly fitted or top-dose-only effect; inactive = flat fitted curve, though single readings scatter. The list is a sample of the results. Entries that show only a call come without a potency.

experiment: qHTS for Inhibitors of human tyrosyl-DNA phosphodiesterase 1 (TDP1): qHTS in cells in absence of CPT; settings: DT40 Tdp1-/- hTDP1 cells, no CPT, ATP luminescence, 48 h; activity change, negative = growth inhibition: at 46.2 µM (top of the series); also: nearly all actives have a fitted effect of over 55% in size
In short: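 No-CPT arm: Tdp1-/-;hTDP1 DT40 cells (400/well) plus compounds, incubated ≥48 hr at 37 °C. Readout CellTiter-Glo luminescence.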
Potency is read from the fitted curve at half-maximal effect.

Structure (SMILES) | Potency
O=C(NCCCn1ccnc1)C(=O)c1cn(CC(=O)N2CCCCCC2)c2ccccc12 | inactive
N/C(=N\S(=O)(=O)c1ccc(Cl)cc1)N1CCOCC1 | inactive
COc1ccccc1C1CC(=O)n2c(nc(-c3ccccc3)c2-c2ccccc2)S1 (stereo not drawn) | inactive
COC(=O)Cc1c(-c2[nH]c3ccccc3c2CC(=O)OC)[nH]c2ccccc12 | 14.6 µM (active)
O=C(CN1CCCCCC1)Nc1c(Cl)cc(Cl)cc1Cl | inactive
CCOc1ccc(CC(=O)Nc2ccc(S(=O)(=O)Nc3cc(C)on3)cc2)cc1OCC | inactive
COC(=O)[C@@]12C[C@@H](CC(=O)N3CCCCC3)C(=O)N(Cc3ccc4c(c3)OCO4)C1=CCC(C)(C)C2 | 20.6 µM (active)
NC(=O)c1ccc(N2CCCC2)nc1 | inactive
COC(=O)c1ccc(CNC(=O)Cn2cc(C)c(=O)[nH]c2=O)cc1 | inactive
Cc1nc2ccccc2cc1OCc1ccc(F)cc1 | 11.6 µM (active)
O=C(Cc1ccccc1)NNC(=O)C1CCN(c2ncccn2)CC1 | inactive
O=C(COc1ccc2oc3c(c2c1)CCCC3)Nc1ccccn1 | inactive
O=C(Cn1c2[n+](c3ccc(C(F)(F)F)cc31)CCCCC2)Nc1c(F)cccc1F | inactive
COC(=O)C1=C(C(=O)OC)C2(OC1c1ccc(Br)cc1)C(=O)c1ccccc1C2=O (stereo not drawn) | inactive
CCOC(=O)c1cc2c(=O)n3ccccc3nc2n(CCCOC)c1=NC(=O)C(C)Oc1ccccc1 (stereo not drawn) | inactive
CCCC(=O)Nc1ccc2oc(-c3ccc(O)c(Br)c3)nc2c1 | inactive
CC(C)c1cc(C(=O)N/N=C/c2ccoc2)c(O)c(C(C)C)c1 | inactive
CCCCNC(=O)CSc1nnc(-c2ccco2)n1C | inactive
CCOc1cccc(NC(=O)C2CCCN(S(=O)(=O)c3ccc(OC)cc3)C2)c1 (stereo not drawn) | 23.1 µM (active)
COc1cc(OC)c(NC(=O)Cc2ccc(-n3c(C)nc4cccnc43)cc2)cc1Cl | 14.6 µM (active)
CCOCCCNC(=O)c1cn(CC(C)C)c(=O)c2c1c1ccccc1n2C | inactive
CCc1noc(C)c1C(=O)NCCN1Cc2cc(OC)ccc2OC(CC)C1 (stereo not drawn) | inactive
CCc1cccc(C)c1NC(=O)COC(=O)CNC(=O)c1cccs1 | inactive
COc1ccc(OC)c(NC(=O)Cc2cccs2)c1 | inactive
O=C(Nc1cccc(-c2cccc(Cl)c2)c1)C1CCN(C2CCC2)CC1 | 23.1 µM (active)
O=C(NCc1cccnc1)C12CC3CC(CC(C3)C1)C2 | inactive

Structure (SMILES) | Potency
COc1ccc(C(=O)N(Cc2ccccc2)c2ccc(C)cc2)cc1S(=O)(=O)N1CCOCC1 | 14.6 µM (active)
CCCC/S(C)=N/S(=O)(=O)c1ccc(C)cc1 (stereo not drawn) | inactive
FC(F)(F)c1ccc(-c2cccc3c2C2CC3CCN2Cc2ccccc2)cc1 (stereo not drawn) | 13 µM (active)
Cc1cccc(Cn2c(SCCO)nc3c2c(=O)n(C)c(=O)n3C)c1 | 14.6 µM (active)
NC1=NC(c2cc(F)cc(F)c2)n2c(nc3ccccc32)N1 (stereo not drawn) | inactive
CCCc1nn2c(=O)cc(COC(=O)c3ccc(NC(=O)COc4ccc(F)cc4)cc3)nc2s1 | inactive
O=C(/C=C/c1cc2c(cc1Br)OCO2)NCc1ccc(Cl)cc1 | inactive
Cc1nonc1OCCn1nnnc1N | inactive
CN(C)N1C(N)=C(C#N)C(c2ccc(Br)cc2)C2=C1CCCC2=O (stereo not drawn) | inactive
Cc1cccc(C)c1NC(=O)Nc1ccccc1-n1ccnc1 | inactive
Cc1cccc(C)c1NC(=O)CS(=O)CC(=O)N1CCN(c2ccccc2)CC1 (stereo not drawn) | inactive
CC(=O)Nc1ccc(S(=O)(=O)Nc2ccc(N3CCOCC3)c(F)c2)cc1 | inactive
Cc1ccccc1NC(=O)c1c(NC(=O)c2ccccc2F)sc2c1CCC(C)C2 (stereo not drawn) | inactive
CCOC(=O)C1CCN(C(=O)COc2cc(C)c(Br)c(C)c2)CC1 | inactive
Cc1ccc(OCCOc2cccc(/C=N/NC(N)=O)c2)cc1 | inactive
O=C(N/N=C/c1ccc(O)c2ccccc12)c1cccnc1 | inactive
CCN(C(=O)COC(=O)/C=C/c1nc2ccccc2s1)C1CCS(=O)(=O)C1 (stereo not drawn) | inactive
COc1ccc(Br)c2c1C(=O)CC2 | inactive
COC(=O)CCc1sc(Nc2ccc(Br)cc2)nc1-c1ccc(OC)cc1 | 13 µM (active)
COC(=O)c1ccc(COC(=O)c2cnc(Cl)c(Cl)c2)cc1 | inactive
CCn1c(SCC(=O)NC2CC2)nnc1-c1ccccc1OC | inactive
Cc1ccc(C(=O)N/C(=C/c2cccnc2)C(=O)O)cc1 | inactive
Cc1ccc2nc(CN3CCN(S(=O)(=O)c4ccc(C)c(C)c4)CC3)oc2c1 | inactive
Cc1cc2c(cc1C)C(c1cccc(OC(C)C)c1)CC(=O)N2 (stereo not drawn) | 23.1 µM (active)
COc1ccc(CNC(=O)C(C)NCc2ccccc2Cl)cc1 (stereo not drawn) | inactive
CCCCNC(=O)c1onc(CSc2cccc(OC)c2)c1C(=O)O | inactive

Structure (SMILES) | Potency
COc1ccc(Nc2nc(N)nc(CSC(=S)N3CCC(C)CC3)n2)cc1 | inactive
CCOC(=O)c1cc2n(c1C)-c1ccccc1C2=O | inactive
C[C@H](CO)N1C[C@H](C)[C@@H](CN(C)S(=O)(=O)c2ccc(F)cc2)OCc2cnnn2CCCC1=O | inactive
COc1ccc(-n2nc3c(N4CCC(C(=O)NCc5ccccc5)CC4)nnc(C)c3c2C)cc1 | inactive
O=C(Cc1ccccc1Cl)N1CCN(c2ccccn2)CC1 | inactive
CN(Cc1c(F)cccc1Cl)S(=O)(=O)c1cccs1 | inactive
Cc1nn(C)cc1CNC(=O)Nc1ccc(Cl)cc1 | inactive
NC(=O)Cc1ccc2c(c1)[nH]c1ccccc12 | inactive
CCC1(C)CC(=O)NC1=O (stereo not drawn) | inactive
CC(NC(=O)c1cc(=O)[nH]c2ccccc12)c1ccc(F)cc1F (stereo not drawn) | inactive
COC(=O)C(C)N=Cc1ccccc1 (stereo not drawn) | inactive
CC(Oc1cccc(Cl)c1)C(=O)NC1CC(C)(C)NC(C)(C)C1 (stereo not drawn) | inactive
Cc1ccc(C(=O)Nc2ccc(OCc3cc(=O)n4c(C)csc4n3)cc2)cc1 | inactive
CCCc1ccc(OCC(=O)NNC(=S)NC(=O)c2ccco2)cc1 | 20.6 µM (active)
COC(=O)c1c(NC(=O)c2c(Cl)cnn2C)sc(C)c1C | inactive
O=c1c2c(nc3nc[nH]n13)CCC2 | inactive
O=C1CCC(C(=O)OCC(=O)Nc2ccc(OC(F)F)cc2)=NN1 | inactive
O=C(Nc1cccc(Cl)c1)c1csnn1 | inactive
O=C(NC(=S)NC1CCSC1=O)c1ccccc1F (stereo not drawn) | inactive
CN(C(=O)CSc1nc(C2CC2)nc2ccccc12)c1nc(-c2ccccc2)cs1 | 20.6 µM (active)
CCC(=O)N1CCCC1(C)C(=O)Nc1ccc2c(c1)CCN2C(C)=O (stereo not drawn) | inactive
CSCCC(NC(=O)COc1ccccc1)C(=O)OCC(=O)c1cc2ccccc2o1 (stereo not drawn) | inactive
CC1CC(=O)N(CC(=O)Nc2cccc(Cl)c2)c2ccccc2S1(=O)=O (stereo not drawn) | inactive
Cc1cc2c(=O)n(CC(=O)NCC(=O)Nc3ccc(C(C)C)cc3)cnc2s1 | inactive
Cc1cccc2cc3c(N)c(C(=O)N4CCCc5ccccc54)sc3nc12 | 2.59 µM (active)
CC(=O)c1sc(N)nc1C | inactive

Structure (SMILES) | Potency
COC(=O)N/N=C/c1c[n+]([O-])c2ccccc2[n+]1[O-] | 0.0422 µM (active)
O=C1N=C2SCCN2/C1=C\c1c(Cl)cccc1Cl | inactive
COc1cc(C(=O)N2CCN(C/C=C/c3ccccc3)CC2)cc(OC)c1C | 29.1 µM (active)
COC(=O)c1cc(NC(=O)C2C3C=CC(C3)C2C(=O)O)cc(C(=O)OC)c1 (stereo not drawn) | inactive
Cc1cc(C(=O)CSc2nc(N)cc(=O)[nH]2)c(C)n1Cc1ccco1 | 0.82 µM (active)
CCOC(=O)N1CCN(S(=O)(=O)N2CCCC(C(=O)NCCCN3CCC(C)CC3)C2)CC1 (stereo not drawn) | inactive
CC(C)=CCCC1(C)C=Cc2c(ccc3c2[nH]c2cc(O)c(C)cc23)O1 (stereo not drawn) | 16.4 µM (active)
CSc1ccccc1NC(=O)c1cc(Cl)sc1Cl | inactive
O=C(CCN1C(=O)[C@H]2CC=CC[C@H]2C1=O)NCc1nc(-c2ccccc2)no1 | inactive
COc1ccc2c(c1)C(=C(C#N)C#N)C(=O)N2CCc1ccccc1 | 14.6 µM (active)
Cc1ccc2nc(-c3ccncc3)cc(C(=O)Nc3ccc(OC(F)F)cc3)c2c1 | 9.2 µM (active)
CCOC(=O)CN1C(=O)C(=O)c2cc(C)ccc21 | 14.6 µM (active)
N#Cc1c(-c2ccccc2)c(-c2ccccc2)n[nH]c1=O | inactive
O=C(NCc1csc(-c2cccs2)n1)C1CC1 | inactive
Cc1ccc(CCNC(=O)c2ccc3c(c2)nc2n3CCC(C)C2)cc1 (stereo not drawn) | inactive
CCCCN(C(=O)CCNC(=O)NC12CC3CC(CC(C3)C1)C2)c1c(N)n(CCCC)c(=O)[nH]c1=O | inactive
COc1ccc(N2CCN(S(=O)(=O)c3cc4c5c(c3)C(C)C(=O)N5CCC4)CC2)cc1 (stereo not drawn) | inactive
C/C(=N\NC(=O)Cc1ccccc1[N+](=O)[O-])c1cccnc1 | inactive
Cc1ccc(SCC2=NNC(=O)C2)cc1 | inactive
CC1CN(CCOc2ccccc2[N+](=O)[O-])CC(C)O1 (stereo not drawn) | inactive
CC1CCCCN1CC(=O)N1CCCc2c1c(=O)oc1ccc(OCc3ccccc3)cc21 (stereo not drawn) | 4.61 µM (active)
COc1ccc(NC(=O)CN(C)C(=O)c2cc(C)oc2C)cc1 | inactive
CCOc1ccc(NS(=O)(=O)c2ccc(Cl)c(C(=O)N(C)Cc3cccnc3)c2)cc1 | inactive
CCOC(=O)C(Cc1ccccc1)NC(=O)CCC(=O)c1ccc(OC)cc1 (stereo not drawn) | inactive
CCOc1ncccc1C(=O)Nc1ccc(S(=O)(=O)Nc2nc(C)cc(C)n2)cc1 | inactive
